Our source for the growth values is PubChem BioAssay (NCI).

The panel holds about 83,000 compounds, 20% with a hit somewhere; the sample as a whole holds those more often.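 Single-dose data. Exposure time 48 hours. Values below 10 considered active.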 Unmarked numbers belong to inactive results. Active and inactive are the calls of the source.

Among the test systems are SR leukemia; RPMI-8226 leukemia; OVCAR-8 ovarian; OVCAR-5 ovarian; OVCAR-4 ovarian; SK-OV-3 ovarian; IGROV1 ovarian; OVCAR-3 ovarian; HS 578T breast; NCI/ADR-RES ovarian; T-47D breast; BT-549 breast; MDA-MB-435 melanoma; SW-620 colon; HCT-116 colon; HCC-2998 colon; KM12 colon; MCF7 breast.
What all share (test): NCI-60 one-dose screen, 48 h (100 = growth as untreated, 0 = no growth, -100 = all killed)
Holding throughout (details): 10 µM unless noted

Turning to `O=C(CSc1nnc(-c2ccc(Cl)cc2)n1-c1ccccc1)Nc1cccc(Cl)c1`, the growth in the assay on SR leukemia was 21.4%; in the assay with RPMI-8226 leukemia, 34.5%; in the assay with OVCAR-8 ovarian, 62.4%; with OVCAR-5 ovarian, 71.7%; in the assay with OVCAR-4 ovarian, -5.99% (active); with SK-OV-3 ovarian it was 126%. The growth with IGROV1 ovarian is 46.7%; with OVCAR-3 ovarian it was 82%; in the assay on HS 578T breast, 54.4%; in the assay on NCI/ADR-RES ovarian, 50.4%; with T-47D breast, 48.2%; in the assay on BT-549 breast, 61.6%. The growth is 72.9% in the assay on MDA-MB-435 melanoma; 49.8% with SW-620 colon; 12.8% in the assay with HCT-116 colon; 83.8% in the assay on HCC-2998 colon; 71.9% in the assay on KM12 colon.
As for `COc1cc(/C=C2\C(=O)Nc3cc(Cl)ccc32)ccc1OCc1ccc(F)cc1`, the growth in the assay with SR leukemia is 97.5%; in the assay with RPMI-8226 leukemia, 113%; in the assay with OVCAR-8 ovarian, 98.7%; in the assay on OVCAR-5 ovarian, 98.6%; in the assay with OVCAR-4 ovarian, 83.2%; in the assay with SK-OV-3 ovarian it was 97.2%. For the same molecule, the growth was 72.7% with IGROV1 ovarian; 102% with OVCAR-3 ovarian; 91.7% in the assay on HS 578T breast; 101% in the assay on NCI/ADR-RES ovarian; 94.1% in the assay on T-47D breast; 95.7% with BT-549 breast. For the same molecule, the growth in the assay on MDA-MB-435 melanoma was 103%; in the assay with MCF7 breast it was 57.1%; in the assay with HCT-116 colon it was 92.9%; with HCC-2998 colon, 96.8%; with KM12 colon, 102%.
Take `CC1(C)CC[C@]2(CN)CC[C@]3(C)C(=CC[C@@H]4[C@@]5(C)CCCNC(C)(C)[C@@H]5CC[C@]43C)[C@H]2C1`: the growth in the assay with SR leukemia was 61.7%; with RPMI-8226 leukemia, 81.3%; with OVCAR-8 ovarian it was 101%; with OVCAR-5 ovarian it was 105%; in the assay on OVCAR-4 ovarian, 103%; in the assay with SK-OV-3 ovarian, 106%. Moreover, the growth is 98.1% in the assay on IGROV1 ovarian; 106% in the assay on OVCAR-3 ovarian; 108% in the assay on HS 578T breast; 105% in the assay on NCI/ADR-RES ovarian; 78.3% in the assay with T-47D breast; 101% in the assay with BT-549 breast. Besides, the growth with MDA-MB-435 melanoma is 97.3%; in the assay on MCF7 breast it was 85.7%; in the assay with HCT-116 colon, 90.6%; with HCC-2998 colon, 45.9%; in the assay on KM12 colon it was 101%.
On to `CS(=O)(=O)Nc1cc(-c2ccc3ncc(C#N)c(Nc4cccc(Cl)c4F)c3c2)cnc1Cl`, for which the growth in the assay with SR leukemia was 1.4% (active); with RPMI-8226 leukemia, -36.9% (active); with OVCAR-8 ovarian, 10.6%; in the assay with OVCAR-5 ovarian, 21.2%; with OVCAR-4 ovarian it was 19.1%; in the assay on SK-OV-3 ovarian, -18.2% (active). Also, the growth in the assay on IGROV1 ovarian was -43.8% (active); with OVCAR-3 ovarian, -12.8% (active); in the assay with HS 578T breast it was -26.6% (active); with NCI/ADR-RES ovarian it was 33.7%; in the assay on T-47D breast it was -8.48% (active); with BT-549 breast, -4.23% (active). Also, the growth was 3.99% (active) in the assay with MDA-MB-435 melanoma; 3.98% (active) in the assay with MCF7 breast; -14.8% (active) in the assay with HCT-116 colon; -22.1% (active) in the assay with HCC-2998 colon; 3.37% (active) with KM12 colon.
As to `C=CC(=O)N1CCC=C(c2cc3c(N[C@H](C)c4ccccc4)ncnc3[nH]2)C1`, the growth with SR leukemia is 32.9%; in the assay with RPMI-8226 leukemia, 41.8%; with OVCAR-8 ovarian it was 66.4%; in the assay on OVCAR-5 ovarian, 49.8%; in the assay with OVCAR-4 ovarian it was 45.4%; in the assay with SK-OV-3 ovarian, -6.72% (active). Also, the growth in the assay on IGROV1 ovarian was 14.5%; with OVCAR-3 ovarian, 56.2%; in the assay with HS 578T breast, 69%; in the assay with NCI/ADR-RES ovarian, 73.7%; in the assay with T-47D breast, 29.7%; in the assay with BT-549 breast it was 89.8%. Moreover, the growth with MDA-MB-435 melanoma is 74.5%; in the assay with SW-620 colon, 91.7%; with HCT-116 colon, 71.8%; with HCC-2998 colon, 93.8%; in the assay with KM12 colon it was 90.5%.
As for `COc1cc(OC)c(/C=C/S(=O)(=O)Cc2ccc(OC)c(NCC(=O)NO)c2)c(OC)c1`, the growth in the assay with SR leukemia was 12.2%; in the assay with RPMI-8226 leukemia, 20.2%; in the assay on OVCAR-8 ovarian it was 8.29% (active); in the assay with OVCAR-5 ovarian it was 33.6%; in the assay on OVCAR-4 ovarian, 45.3%; in the assay on SK-OV-3 ovarian it was 37.3%. Also, the growth in the assay on IGROV1 ovarian was 9.44% (active); in the assay with OVCAR-3 ovarian, 2.98% (active); in the assay with HS 578T breast, 17%; in the assay on NCI/ADR-RES ovarian, 7.63% (active); in the assay with T-47D breast it was 74.3%; in the assay on BT-549 breast, 11.6%. Also, the growth in the assay with MDA-MB-435 melanoma was -8.04% (active); in the assay on MCF7 breast, 11%; with HCT-116 colon it was 3.2% (active); in the assay on HCC-2998 colon, 14.2%; in the assay with KM12 colon, 4.53% (active).
As to `CC1(C)CC[C@]2(C(=O)O)CC[C@]3(C)C(=CC[C@@H]4[C@@]5(C)CC/C(=N\OCCC#N)C(C)(C)[C@@H]5CC[C@]43C)[C@@H]2C1`, the growth in the assay with SR leukemia was 103%; in the assay on RPMI-8226 leukemia, 97.5%; in the assay with OVCAR-8 ovarian it was 109%; with OVCAR-5 ovarian, 103%; in the assay on OVCAR-4 ovarian, 82.6%; in the assay with SK-OV-3 ovarian, 110%. For the same molecule, the growth in the assay with IGROV1 ovarian was 85.7%; in the assay with OVCAR-3 ovarian, 110%; with HS 578T breast, 107%; in the assay with NCI/ADR-RES ovarian it was 116%; in the assay with T-47D breast, 104%; in the assay with BT-549 breast, 106%. In addition, the growth in the assay with MDA-MB-435 melanoma was 101%; in the assay with MCF7 breast it was 95.5%; in the assay on HCT-116 colon it was 96.4%; with HCC-2998 colon it was 116%; in the assay with KM12 colon, 105%.
With `CN(C)CCNC(=O)c1ccc(-c2nc3ccc4[nH]ncc4c3c3c2COCC3)cc1`, the growth with SR leukemia was -25.1% (active); with RPMI-8226 leukemia, 44.3%; with OVCAR-8 ovarian it was 11%; in the assay with OVCAR-5 ovarian it was 27.5%; in the assay with OVCAR-4 ovarian it was 2.78% (active); in the assay with SK-OV-3 ovarian, 14%. The growth with IGROV1 ovarian is 0.798% (active); in the assay with OVCAR-3 ovarian, -6.74% (active); with HS 578T breast, -19.6% (active); with NCI/ADR-RES ovarian, 92.2%; in the assay on T-47D breast, -7.62% (active); in the assay with BT-549 breast, -16.2% (active). Further, the growth in the assay on MDA-MB-435 melanoma was 3.65% (active); with MCF7 breast it was 0.287% (active); in the assay with HCT-116 colon, 2.59% (active); with HCC-2998 colon, -20.8% (active); in the assay with KM12 colon, 16.4%.
